Among all 1,900 compounds or so, about 250 (13%) were called active. Not shown: some 4% with an inconclusive outcome.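 Rule for the calls: active = fitted curve reaches 40% rescue activity at or below the top valid dose, in every test run; inconclusive = test runs disagree, some active and some inactive; inactive = every run misses the threshold or moves the wrong way.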 The list is a sample of the results. A call without a number means that no potency is given here. Potency and affinity values are given separately.

This is an account of results in PubChem BioAssay AID624405 (Broad Institute, 2012).

The nature of this assay: suppressors of statin myotoxicity in myotubes, dose response, cell-based, C2C12 myotubes, ATP luminescence, cherry pick (AID 624405).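 Note: myotubes are challenged with simvastatin at 10 µM to lower ATP.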 Particulars: C2C12 myotubes + simvastatin, 48 h, scaled: DMSO wells 0, geranylgeraniol wells 100; series mostly up to 19.5 µM.
On to `O=C(O)c1ccc(C(=O)c2ccc3c(c2)C(=O)N(Cc2ccco2)C3=O)cc1`, for which the outcome was inactive. Turning to `Cc1noc(C)c1S(=O)(=O)Nc1ccc2c(c1)C(=O)N([C@H](C)CO)C[C@H](C)[C@@H](CN(C)C(=O)Nc1cccc3ccccc13)O2`, the outcome was inactive. Next, `COc1ccc(C#Cc2cnc3c(c2)C(=O)N([C@@H](C)CO)C[C@H](C)[C@H](CN(C)C(=O)Nc2cccc(OC)c2)O3)cc1`: “inactive”; `C[C@H](CO)N1C[C@H](C)[C@@H](CN(C)Cc2ccc(C(=O)Nc3ccccc3N)cc2)Oc2ccc(NC(=O)Nc3cccc4ccccc34)cc2C1=O`: “inactive”. In the case of `COc1ccc(NC(=O)Nc2ccc3c(c2)C(=O)N([C@@H](C)CO)C[C@H](C)[C@H](CN(C)Cc2ccc(C(F)(F)F)cc2)OCCCC[C@@H](C)O3)cc1` it was “inactive”; in that of `COc1ccc(N=Cc2sc(O)c3ccccc23)cc1`, “inactive”. In the case of `C[C@@H]1CN([C@H](C)CO)C(=O)c2cc(C3=CCCCC3)cnc2O[C@H]1CN(C)Cc1ccccc1F` it was “inactive”; in that of `Cn1c(CCN2CCCCC2)nc2cc(NC(=O)Nc3ccccc3)ccc21`, “inactive”; in that of `CC(C(=O)N1CCCc2ccccc21)N1C(=O)c2ccccc2C1=O` (centres undefined), “inactive”.

Consider `CCN(CC)C(=O)c1ccc(NS(=O)(=O)c2ccccc2)cc1`, for which the outcome was inactive.

Turning to `NNC(=O)COc1cccc2cccnc12`, the result was inactive. In the case of `O=c1[nH]c(Nc2ccccc2Cl)cc2ccccc12` it was “inactive”; in that of `CC(C)(C)C(=O)COC(=O)CNC(=O)c1ccc(Oc2ccccc2)cc1`, “inactive”. Next, `Cc1ccc(S(=O)(=O)Nc2ccc3c(c2)CC(=O)N([C@H](C)CO)C[C@@H](C)[C@H](CN(C)Cc2ccc(Cl)c(Cl)c2)O3)cc1`: “inactive”; `C[C@@H]1CN([C@H](C)CO)C(=O)Cc2cc(NS(=O)(=O)c3ccc(Cl)cc3)ccc2O[C@H]1CN(C)Cc1ccc(Cl)c(Cl)c1`: “inactive”. In the case of `Cc1ccc(S(=O)(=O)Nc2ccc3c(c2)CC(=O)N([C@@H](C)CO)C[C@@H](C)[C@@H](CN(C)Cc2ccc(Cl)c(Cl)c2)O3)cc1` it was “inactive”. For `Cc1ccc(S(=O)(=O)Nc2ccc3c(c2)CC(=O)N([C@@H](C)CO)C[C@@H](C)[C@H](CN(C)Cc2ccc(Cl)c(Cl)c2)O3)cc1`, the outcome was inactive.

Take `C[C@H]1CN([C@@H](C)CO)C(=O)Cc2cc(N(C)C)ccc2O[C@@H]1CN(C)Cc1ccc(Cl)c(Cl)c1`: the outcome was inactive. In the case of `C[C@@H]1CN([C@H](C)CO)C(=O)Cc2cc(N(C)C)ccc2O[C@@H]1CN(C)Cc1ccc(Cl)c(Cl)c1` it was “inactive”.

As for `Cc1ccc(S(=O)(=O)Nc2ccc3c(c2)CC(=O)N([C@H](C)CO)C[C@@H](C)[C@@H](CN(C)Cc2ccc(Cl)c(Cl)c2)O3)cc1`, the result was inactive. Next, `C[C@@H]1CN([C@H](C)CO)C(=O)Cc2cc(NS(C)(=O)=O)ccc2O[C@@H]1CN(C)Cc1ccc(Cl)c(Cl)c1`: “inactive”; `C[C@H](CO)N1C[C@H](C)[C@@H](CN(C)C(=O)Nc2ccc(C(F)(F)F)cc2)OCCCC[C@H](C)Oc2ccc(NC(=O)Nc3cccc4ccccc34)cc2C1=O`: “inactive”; `CC(=O)c1ccc(NC(=O)c2cc(-c3cccs3)on2)cc1`: “inactive”. In the case of `C=C[C@@H]1c2c(F)cccc2N(S(=O)(=O)c2ccc(C)cc2)[C@H](c2ccc(C(=O)OC)cc2)C1(C#N)C#N` it was “inactive”; in that of `Cc1noc(C)c1NC(=O)N(C)C[C@@H]1OCCCC[C@@H](C)Oc2ccc(NS(=O)(=O)c3cn(C)cn3)cc2C(=O)N([C@H](C)CO)C[C@@H]1C`, “inactive”; in that of `C[C@@H]1CN([C@H](C)CO)C(=O)Cc2cc(NC(=O)Cc3cn(C)c4ccccc34)ccc2O[C@H]1CN(C)Cc1ccc2c(c1)OCO2`, “inactive”. Next, `Cc1ccc(-c2nc(CS(=O)CC(=O)NC3CCCCC3)c(C)o2)cc1` (centres undefined): “inactive”; `C[C@@H]1CN([C@H](C)CO)C(=O)Cc2cc(NS(=O)(=O)c3ccc(F)cc3)ccc2O[C@H]1CN(C)Cc1ccc2c(c1)OCO2`: “inactive”; `C[C@@H]1CN([C@@H](C)CO)C(=O)Cc2cc(NS(=O)(=O)c3ccc(Cl)cc3)ccc2O[C@H]1CN(C)Cc1ccc2c(c1)OCO2`: “inactive”.

Turning to `C[C@@H]1CN([C@H](C)CO)C(=O)c2cc(NC(=O)CCC(F)(F)F)ccc2O[C@@H](C)CCCCO[C@@H]1CN(C)Cc1ccc(C(F)(F)F)cc1`, the result was inactive.

Consider `COc1ccc(OC)c(C(c2nnnn2Cc2ccccc2)N2CCN(C3CCCCC3)CC2)c1` (centres undefined), for which the outcome was inactive. Next, `COc1ccc(Cn2nnnc2C(c2ccccc2OC)N2CCC(C(N)=O)CC2)cc1` (centres undefined): “inactive”.

On to `Cc1cnc(-c2nnc(N(C)C(=O)c3cccnc3)s2)cn1`, for which the outcome was inactive. In the case of `C[C@@H]1CN([C@H](C)CO)C(=O)c2cccc(NS(=O)(=O)c3cccs3)c2O[C@@H]1CN(C)S(=O)(=O)c1ccccc1` it was “inactive”; in that of `COc1cccc(NC(=O)c2cccc(OC)c2OC)c1`, “inactive”. As to `CCOC(=O)N1CCN(C(=O)CSCC(=O)Nc2nc(-c3ccc4c(c3)OCO4)cs2)CC1`, the result was inactive. On to `CN1C(=O)c2cc(NC(=O)Cc3cccs3)ccc2OC[C@H]2O[C@@H](CC(=O)NCc3ccc(-c4ccccc4)cc3)CC[C@H]21`, for which the outcome was inactive. In the case of `O=C(CSc1ccc2c(c1)OCCO2)Nc1ccc(Br)cc1`, the outcome was inactive. Next, `CC(Oc1ccc(Cl)cc1Cl)C(=O)N(Cc1ccco1)C1CCS(=O)(=O)C1` (centres undefined): “inactive”.

For `O=C(C[C@H]1CC[C@H]2[C@@H](COC[C@@H](O)CN2C(=O)c2cc(Cl)cc(Cl)c2)O1)N1CCc2ccccc2C1`, the result was inactive. With `CS(=O)(=O)N(CCc1ccccc1)CC(=O)N1CCc2ccccc2C1`, the outcome was inactive.

In the case of `Cc1cc(C)c2cc(CN(Cc3ccco3)C(=O)NCc3ccccc3)c(=O)[nH]c2c1`, the outcome was inactive. In the case of `COc1ccc(NC(=O)Cn2ccc(C(F)(F)F)n2)cc1S(=O)(=O)N1CCOCC1` it was “inactive”; in that of `C[C@@H]1CCCCO[C@H](CN(C)S(=O)(=O)c2ccc(Cl)cc2)[C@@H](C)CN([C@H](C)CO)C(=O)c2cc(NS(C)(=O)=O)ccc2O1`, “inactive”. Next, `CCOC(=O)c1c(C)oc2ccc(OCC(=O)C(C)(C)C)cc12`: “inactive”; `COc1ccc(C)cc1NC(=O)C1CCCN1C(=O)OCc1ccccc1` (centres undefined): “inactive”. In the case of `CC(=O)c1cccc(NC(=O)N2CCCC2C(=O)Nc2cc(C)ccc2C)c1` (centres undefined) it was “inactive”; in that of `O=C(Nc1ccccc1Cl)N1C[C@H]2[C@@H](c3ccccc31)[C@H](CO)N2Cc1ccccc1`, “inactive”; in that of `C[C@H]1CN([C@@H](C)CO)C(=O)Cc2cc(NC(=O)Nc3ccc(C(F)(F)F)cc3)ccc2O[C@H]1CN(C)Cc1ccc(Oc2ccccc2)cc1`, “inactive”. `C[C@@H]1CCCCO[C@@H](CN(C)Cc2ccc(Cl)c(Cl)c2)[C@@H](C)CN([C@@H](C)CO)C(=O)c2cc(NC(=O)NC3CCCCC3)ccc2O1`: the result was inactive. In the case of `Cc1sc2nc(CN(C(=O)c3cccs3)C3CCCC3)[nH]c(=O)c2c1C` it was “inactive”; in that of `C[C@@H]1CN([C@@H](C)CO)C(=O)Cc2cc(NC(=O)Cc3cn(C)c4ccccc34)ccc2O[C@H]1CN(C)Cc1ccc(Cl)c(Cl)c1`, “inactive”; in that of `O=C(CSc1ncn(-c2ccccc2)n1)Nc1ccc2c(c1)OCCO2`, “inactive”. Next, `Cc1ccc(CSc2nnc3nc(C)cc(C)n23)cc1`: “inactive”; `CCOC(=O)Nc1c(C(=O)OC)[nH]c2cc(OC)ccc12`: “inactive”. Next, `CC(C)CCNc1ncnc2c1cnn2Cc1ccccc1Cl`: “inactive”. Regarding `Cc1cccc(S(=O)(=O)N(C)C[C@H]2OCc3ccccc3-c3c(n(C)c4ccccc34)C(=O)N([C@@H](C)CO)C[C@H]2C)c1`, the outcome was inactive. In the case of `Cc1ccccc1S(=O)(=O)N(C)C[C@H]1OCc2ccccc2-c2c(n(C)c3ccccc23)C(=O)N([C@H](C)CO)C[C@H]1C` it was “inactive”; in that of `C[C@H](CO)N1C[C@H](C)[C@@H](CN(C)S(=O)(=O)c2ccccc2)OCCCC[C@H](C)Oc2ccc(N(C)C)cc2C1=O`, “inactive”; in that of `C[C@@H]1CN([C@@H](C)CO)C(=O)c2cc(NC(=O)NC3CCCCC3)ccc2O[C@@H](C)CCCCO[C@H]1CN(C)C(=O)c1ccccc1`, “inactive”.

As to `COc1ccc(CN2[C@H](CO)[C@@H]3c4ccccc4N(C(=O)C4CC4)C[C@@H]32)cc1`, the outcome was inactive. Next, `C=C(C)Cn1c(CCCNC(=O)C(C)(C)C)nc2ccccc21`: “inactive”; `CCc1nc2ccccc2n(CCOCCOCCn2c(=O)c(CC)nc3ccccc32)c1=O`: “inactive”. For `Cc1ccc(OCCCn2c(CO)nc3ccccc32)cc1`, the outcome was inactive. In the case of `CCC(=O)NCCc1nc2ccccc2n1Cc1ccccc1` it was “inactive”; in that of `CCCCCCN1Cc2ccccc2C1`, “inactive”. Next, `CCCCn1c(=O)c(-c2ccccc2)c(O)c2ccccc21`: “inactive”. For the molecule `CCN1CCCC1CNC(=O)c1c(O)c2c([nH]c1=O)CCCC2` (centres undefined), the outcome was inactive.

As for `COCC(C)NS(=O)(=O)c1ccc(C)cc1` (centres undefined), the outcome was inactive. Next, `C[C@H]1CN([C@@H](C)CO)C(=O)Cc2cc(NC(=O)c3ccncc3)ccc2O[C@@H]1CN(C)C(=O)Nc1cccc2ccccc12`: “inactive”; `C[C@H](CO)N1C[C@H](C)[C@@H](CN(C)S(=O)(=O)c2ccc(Cl)cc2)OCCCC[C@H](C)Oc2ccc(NS(C)(=O)=O)cc2C1=O`: “inactive”; `C[C@H](CO)N1C[C@H](C)[C@@H](CN(C)Cc2ccc(Cl)c(Cl)c2)Oc2ccc(NC(=O)Cc3ccccc3)cc2CC1=O`: “inactive”. In the case of `C[C@H]1CN([C@@H](C)CO)C(=O)c2cc(C3=CCCCC3)cnc2O[C@H]1CN(C)C(=O)c1ccccn1` it was “inactive”; in that of `Cc1cc(NC(=O)c2ccc(N3C(=O)CCC3=O)cc2)no1`, “inactive”; in that of `COc1cc(C)ccc1OCCCOc1cc(C)ccc1Cl`, “inactive”. Turning to `COc1ccc(Cl)cc1C(=O)n1nc(C)cc1C`, the result was inactive. In the case of `C[C@@H]1CN([C@@H](C)CO)C(=O)Cc2cc(NC(=O)CCC(F)(F)F)ccc2O[C@H]1CN(C)Cc1ccc(Oc2ccccc2)cc1` it was “inactive”; in that of `CCc1c(C)sc(NC(=O)c2ccco2)c1C(=O)N1CCCCC1`, “inactive”. Next, `Cc1ccc(-c2nc3ccccc3[nH]2)cc1NC(=O)c1ccco1`: “inactive”.
